According to PubChem BioAssay (Tox21):
Inconclusive results are not listed. Activity calls are given as the source filed them. Unless noted, the call rests on the fitted dose curve; in most records, active means well fitted curve in the direction sought with a large enough effect in the repeat runs; inconclusive means weak or mixed curves; inactive means no such curve, though single readings can be large; an effect the other way counts as inactive or inconclusive.

Assays:
[1] = qHTS assay to identify small molecule HDAC inhibitors (AID 1259364); further: top concentration of the series differs between compounds; nearly all actives have a fitted effect of over 45% in size
Procedure, shortened: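 Wild-type HCT-116 cells, plated overnight at 37 C, exposed to compounds 2 hr at 37 C; luminogenic HDAC-Glo substrate then added 30 min at room temperature. Luminescence reports relative endogenous class I/II HDAC activity.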

[2] = qHTS assay to identify small molecule HDAC inhibitors - cell viability counter screen (AID 1259365); further: series mostly up to about 92 µM; nearly all actives have a fitted effect of over 50% in size
Procedure, shortened: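 HCT-116 (wild type), 1,500 cells/well, overnight 37C/5% CO2; compound in DMSO 2hr; CellTiter-Glo 30min RT; luminescence read.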

[3] = qHTS assay to identify small molecule agonists of the sonic hedgehog signaling (Shh) pathway - cell viability counter screen (AID 1259366); further: nearly all actives have a fitted effect of over 50% in size
Procedure, shortened: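 CellTiter-Fluor fluorescence read-out, 1 hr at 37C, added after 23hr compound exposure. Cells: 3T3 Gli1-Luc, an NIH/3T3 clone with stably integrated Gli1-Luc reporter, plated 4hr before compound.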

[4] = qHTS assay to identify small molecule antagonists of the sonic hedgehog signaling (Shh) pathway - cell viability counter screen (AID 1259367); further: nearly all actives have a fitted effect of over 55% in size
Procedure, shortened: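 After a 4 hr settling period, 3T3 Gli1-Luc cells were treated with DMSO-dissolved chemicals and conditioned medium, kept 24 hr at 37C in 5% CO2, and assayed for viability by CellTiter-Fluor fluorescence following 1 hr reagent incubation.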

[5] = qHTS assay to identify small molecule agonists of the sonic hedgehog signaling (Shh) pathway (AID 1259368; calls by dose curve;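 further: NIH/3T3-derived 3T3Gli1-Luc cells carrying a stable Gli1-driven firefly luciferase reporter; series mostly up to about 92 µM; nearly all actives have a fitted effect of over 15% in size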)
Procedure, shortened: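 NIH/3T3-derived 3T3Gli1-Luc cells with stably integrated Gli1-driven firefly luciferase, 2,000 cells/well, compounds added after 4 hr. Incubated 24 hr at 37C, 5% CO2; luminescence read after 30 min with luciferase reagent at room temperature.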

[6] = qHTS assay to identify small molecule agonists of the androgen receptor (AR) signaling pathway in the presence of an antagonist - cell viability counter screen (AID 1259379);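 further: MDA-kb2 human breast cancer cells carrying an MMTV luciferase reporter; series mostly up to about 92 µM; nearly all actives have a fitted effect of over 25% in size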
Procedure, shortened: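 MDA-kb2 cells (MMTV-luciferase, AR/GR), 3,000/well, 5 h attachment, then 3.0 µM nilutamide (final) and compounds at 15 concentrations. Viability by CellTiter-Fluor fluorescence after 16 h at 37 °C, 0% CO2, in the reporter wells.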

[7] = qHTS assay to identify small molecule agonists of the estrogen receptor beta (ER-beta) signaling pathway - cell viability counter screen (AID 1259380); further: nearly all actives have a fitted effect of over 30% in size
Procedure, shortened: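 ER-beta-UAS-bla HEK293T cells in medium with 2% charcoal-stripped FBS, pre-incubated 6 hr, then treated 16 hr at 37C. Cytotoxicity read in the same wells by CellTiter-Glo luminescence after 30 min at room temperature.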

[8] = qHTS assay to identify small molecule antagonists of the estrogen receptor beta (ER-beta) signaling pathway - cell viability counter screen (AID 1259382); further: series mostly up to about 92 µM; nearly all actives have a fitted effect of over 55% in size
Procedure, shortened: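 ER-beta-UAS-bla HEK293T cells in 2% charcoal-stripped FBS medium, treated with compound plus 1 nM 17-beta-estradiol for 16 h at 37C. Viability read by CellTiter-Glo luminescence after 30 min at room temperature in the same wells.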

[9] = molecular target: Estrogen receptor (Homo sapiens) (UniProt P03372); experiment: qHTS assay to identify small molecule agonists of the estrogen receptor alpha (ER-alpha) signaling pathway in the presence of an antagonist (AID 1259383; calls by dose curve; further: top concentration of the series differs between compounds; nearly all actives have a fitted effect of over 15% in size)
Procedure, shortened: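 VM7Luc4E2 cells express endogenous full-length ER-alpha with an ERE-luciferase reporter and were hormone-deprived for 5 days. Compounds at 15 concentrations were added with 10.0nM ICI-182,780 for 22hr at 37C. Luminescence was read with ONE-Glo.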

[10] = qHTS assay to identify small molecule agonists of the estrogen receptor alpha (ER-alpha) signaling pathway in the presence of an antagonist - cell viability counter screen (AID 1259386);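 further: series mostly up to about 92 µM; cells exposed to compounds for 22 h at 37 °C before the viability read; nearly all actives have a fitted effect of over 30% in size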
Procedure, shortened: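 Cell viability in VM7Luc4E2 cells (endogenous full-length ER-alpha) measured by CellTiter-Fluor fluorescence in the same wells as the luciferase screen. Cells pre-cultured 5 days in charcoal-stripped serum, then treated 22 h with compounds at 15 concentrations plus 10.0nM ICI-182,780.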

[11] = molecular target: Progesterone receptor (Homo sapiens) (UniProt P06401); experiment: qHTS assay to identify small molecule antagonists of the progesterone receptor (PR) signaling pathway (AID 1346795; active means well fitted inhibition curve with a large enough effect in the signal ratio in the repeat runs, not every such curve was filed as active; the % refers to the signal ratio)
Procedure, shortened: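 Beta-lactamase reporter, HEK293T PR-UAS-bla line; 2% charcoal-stripped FBS; 6 hr pre-incubation, 37C/5% CO2. Compound + R5020 1 nM final, 16 hr. LiveBLAzer B/G FRET substrate, 2 hr RT; fluorescence intensity read.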

[12] = qHTS assay to identify small molecule agonists of the progesterone receptor (PR) signaling pathway - cell viability counter screen (AID 1346799; calls by dose curve; further: nearly all actives have a fitted effect of over 45% in size)
Procedure, shortened: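 HEK293T PR-UAS-bla, 3,000 cells/well, 2% charcoal-stripped FBS; 6 h settle, compound 16 h at 37C/5% CO2; LiveBLAzer 2 h RT, then CellTiter-Glo 30 min RT, luminescence read.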

[13] = qHTS assay to identify small molecule antagonists of the TGF-beta/Smad signaling pathway - cell viability counter screen (AID 1346824); further: nearly all actives have a fitted effect of over 50% in size
Procedure, shortened: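 SBE-bla HEK 293T cells were plated overnight at 37 C, then given compounds in DMSO plus TGF-beta1 (added as 0.25 ng/mL solution) for 5 hr. After the bla read, CellTiter-Glo was added to the same wells and luminescence read after 30 min at room temperature.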

[14] = qHTS assay to identify small molecule antagonists of the sonic hedgehog signaling (Shh) pathway (AID 1259369; calls by dose curve; further: nearly all actives have a fitted effect of over 45% in size)
Procedure, shortened: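 NIH/3T3-derived Gli1-Luc reporter cells plated 4 h, dosed with compound, then stimulated with conditioned medium for 24 h at 37 C. Firefly luciferase luminescence read after 30 min with detection reagent at room temperature.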

[15] = molecular target: Estrogen receptor beta (Homo sapiens) (UniProt Q92731); experiment: qHTS assay to identify small molecule agonists of the estrogen receptor beta (ER-beta) signaling pathway (AID 1259377; active means well fitted activation curve with a large enough effect in the signal ratio in the repeat runs, not every such curve was filed as active; the % refers to the signal ratio)
Procedure, shortened: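 Beta-lactamase reporter readout: fluorescence of LiveBLAzer B/G FRET substrate after 2 h at room temperature, following 16 h compound treatment of ER-beta-UAS-bla HEK293T cells at 37C in 2% charcoal-stripped FBS medium.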

[16] = molecular target: Estrogen receptor beta (Homo sapiens) (UniProt Q92731); experiment: qHTS assay to identify small molecule antagonists of the estrogen receptor beta (ER-beta) signaling pathway (AID 1259378; active means well fitted inhibition curve with a large enough effect in the signal ratio in the repeat runs, not every such curve was filed as active; the % refers to the signal ratio)
Procedure, shortened: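 ER-beta-UAS-bla HEK293T (GripTite) cells in 2% charcoal-stripped FBS medium were preincubated 6 hr at 37C, dosed with compound, then stimulated with 1 nM E2 (final) for 16 hr; beta-lactamase reporter read by B/G FRET fluorescence after 2 hr substrate loading.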

[17] = qHTS assay to identify small molecule agonists or antagonists of the thyroid stimulating hormone receptor (TSHR) signaling pathway - wild type cell line counter screen (AID 1259384; calls by dose curve)
Procedure, shortened: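 Wild-type HEK293 cells were plated 18 h at 37 C/5% CO2, pin-dosed with compound plus Ro20-1724 medium, held 30 min at room temperature, then given cAMP-d2 and anti-cAMP-cryptate; fluorescence was read after 1 h. Fifteen concentrations, triplicate.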

[18] = molecular target: Thyrotropin receptor (Homo sapiens) (UniProt P16473); experiment: qHTS assay to identify small molecule antagonists of the thyroid stimulating hormone receptor (TSHR) signaling pathway (AID 1259385; calls by dose curve; further: nearly all actives have a fitted effect of over 20% in size)
Procedure, shortened: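 TSHR-HEK293 cells were plated and held 18 h at 37C/5% CO2, then given compound plus Ro20-1724 and stimulated with TSH at 1.5 ng/mL final. After 30 min at room temperature, cAMP was detected with cAMP-d2/anti-cAMP-cryptate (1 h) by fluorescence.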

[19] = molecular target: Progesterone receptor (Homo sapiens) (UniProt P06401); experiment: qHTS assay to identify small molecule agonists of the progesterone receptor (PR) signaling pathway (AID 1346784; calls by dose curve; further: nearly all actives have a fitted effect of over 30% in size)
Procedure, shortened: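 HEK 293T PR-UAS-bla reporter cells, 2% charcoal-stripped FBS; 6 hr settle at 37C/5% CO2, compound (DMSO) 16 hr, LiveBLAzer B/G FRET substrate 2 hr RT, fluorescence intensity read.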

[20] = qHTS assay to identify small molecule antagonists of the progesterone receptor (PR) signaling pathway - cell viability counter screen (AID 1346798); further: series mostly up to about 92 µM; nearly all actives have a fitted effect of over 50% in size
Procedure, shortened: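 Luminescence readout (CellTiter-Glo, 30 min, RT) of viability in PR-UAS-bla HEK293T cells exposed to compound and R5020 agonist for 16 hr at 37C, 5% CO2; run in the same wells as the beta-lactamase reporter read.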

Measured: Potency

Sequence of Progesterone receptor (Homo sapiens) (P06401 whole entry, looked up): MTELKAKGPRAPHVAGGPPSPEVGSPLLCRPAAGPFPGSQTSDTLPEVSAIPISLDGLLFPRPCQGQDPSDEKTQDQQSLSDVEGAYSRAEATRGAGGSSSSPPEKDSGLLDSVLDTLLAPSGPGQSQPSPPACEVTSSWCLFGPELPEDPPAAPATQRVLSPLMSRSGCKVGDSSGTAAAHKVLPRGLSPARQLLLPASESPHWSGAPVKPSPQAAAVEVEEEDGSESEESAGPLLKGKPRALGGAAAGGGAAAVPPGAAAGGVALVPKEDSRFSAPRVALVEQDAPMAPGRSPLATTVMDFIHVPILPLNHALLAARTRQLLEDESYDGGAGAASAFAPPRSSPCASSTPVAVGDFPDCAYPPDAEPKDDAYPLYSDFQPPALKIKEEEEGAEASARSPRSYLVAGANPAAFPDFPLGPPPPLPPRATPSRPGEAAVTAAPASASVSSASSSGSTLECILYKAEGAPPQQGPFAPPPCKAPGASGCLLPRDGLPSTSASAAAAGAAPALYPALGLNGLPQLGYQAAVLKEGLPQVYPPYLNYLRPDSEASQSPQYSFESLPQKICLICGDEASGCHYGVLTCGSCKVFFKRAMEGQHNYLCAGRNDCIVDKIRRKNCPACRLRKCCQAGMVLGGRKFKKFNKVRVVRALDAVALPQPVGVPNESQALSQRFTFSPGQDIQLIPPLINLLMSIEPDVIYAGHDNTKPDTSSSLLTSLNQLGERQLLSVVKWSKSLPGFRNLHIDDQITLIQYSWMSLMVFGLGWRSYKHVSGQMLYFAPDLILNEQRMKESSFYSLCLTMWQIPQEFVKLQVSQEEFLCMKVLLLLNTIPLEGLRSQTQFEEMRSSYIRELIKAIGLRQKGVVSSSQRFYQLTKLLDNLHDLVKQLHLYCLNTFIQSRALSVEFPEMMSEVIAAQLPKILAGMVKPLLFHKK
Sequence of Estrogen receptor beta (Homo sapiens) (Q92731 whole entry, looked up): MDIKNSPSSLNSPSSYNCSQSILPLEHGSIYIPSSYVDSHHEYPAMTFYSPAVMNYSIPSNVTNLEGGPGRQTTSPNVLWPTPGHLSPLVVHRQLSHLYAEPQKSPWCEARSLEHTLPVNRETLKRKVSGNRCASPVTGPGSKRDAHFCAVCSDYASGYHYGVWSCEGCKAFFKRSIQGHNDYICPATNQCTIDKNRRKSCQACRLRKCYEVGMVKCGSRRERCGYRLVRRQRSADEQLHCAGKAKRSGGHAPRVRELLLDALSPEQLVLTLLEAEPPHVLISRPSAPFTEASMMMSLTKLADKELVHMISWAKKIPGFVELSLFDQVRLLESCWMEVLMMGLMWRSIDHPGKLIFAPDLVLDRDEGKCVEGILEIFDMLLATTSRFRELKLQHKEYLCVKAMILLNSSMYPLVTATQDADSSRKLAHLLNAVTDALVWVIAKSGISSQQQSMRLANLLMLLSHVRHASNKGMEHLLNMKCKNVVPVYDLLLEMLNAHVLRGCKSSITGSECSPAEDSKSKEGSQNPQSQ
Sequence of Thyrotropin receptor (Homo sapiens) (P16473 whole entry, looked up): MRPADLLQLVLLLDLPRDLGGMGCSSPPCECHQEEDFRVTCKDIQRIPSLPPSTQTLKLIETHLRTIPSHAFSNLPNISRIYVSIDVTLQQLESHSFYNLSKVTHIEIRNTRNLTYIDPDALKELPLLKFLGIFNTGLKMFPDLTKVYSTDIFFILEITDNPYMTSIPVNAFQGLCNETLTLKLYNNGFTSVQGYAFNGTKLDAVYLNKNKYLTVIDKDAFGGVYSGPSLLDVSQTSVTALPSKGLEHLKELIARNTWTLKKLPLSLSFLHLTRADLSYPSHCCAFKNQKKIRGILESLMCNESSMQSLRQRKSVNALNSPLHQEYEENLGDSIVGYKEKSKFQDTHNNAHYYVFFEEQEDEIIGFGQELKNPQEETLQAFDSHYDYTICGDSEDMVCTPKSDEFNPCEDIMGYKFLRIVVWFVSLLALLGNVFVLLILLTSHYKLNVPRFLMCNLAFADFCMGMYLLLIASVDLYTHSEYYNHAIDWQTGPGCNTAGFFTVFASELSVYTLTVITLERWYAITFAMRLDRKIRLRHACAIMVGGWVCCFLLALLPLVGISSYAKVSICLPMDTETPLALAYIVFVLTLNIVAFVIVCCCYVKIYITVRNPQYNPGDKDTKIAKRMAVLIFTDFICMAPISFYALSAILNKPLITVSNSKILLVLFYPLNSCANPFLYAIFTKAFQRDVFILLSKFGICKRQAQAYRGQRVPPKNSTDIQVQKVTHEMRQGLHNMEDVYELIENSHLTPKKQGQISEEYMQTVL
Sequence of Estrogen receptor (Homo sapiens) (P03372 whole entry, looked up): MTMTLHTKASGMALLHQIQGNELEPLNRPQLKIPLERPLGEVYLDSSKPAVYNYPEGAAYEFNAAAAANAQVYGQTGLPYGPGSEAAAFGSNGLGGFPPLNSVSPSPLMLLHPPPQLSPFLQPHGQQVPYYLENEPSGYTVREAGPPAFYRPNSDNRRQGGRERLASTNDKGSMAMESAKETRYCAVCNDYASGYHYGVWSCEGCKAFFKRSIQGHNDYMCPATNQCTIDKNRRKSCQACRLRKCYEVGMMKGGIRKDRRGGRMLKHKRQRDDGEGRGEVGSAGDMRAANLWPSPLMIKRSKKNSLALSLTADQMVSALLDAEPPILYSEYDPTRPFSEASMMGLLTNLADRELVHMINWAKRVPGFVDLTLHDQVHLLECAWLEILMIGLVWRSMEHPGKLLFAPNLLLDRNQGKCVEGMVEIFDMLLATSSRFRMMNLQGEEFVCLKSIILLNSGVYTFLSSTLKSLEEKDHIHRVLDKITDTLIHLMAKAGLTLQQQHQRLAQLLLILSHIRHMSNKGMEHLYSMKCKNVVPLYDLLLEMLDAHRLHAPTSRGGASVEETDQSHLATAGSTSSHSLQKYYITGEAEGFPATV

CCNC(=O)NCCCOc1cccc(CN2CCCCC2)c1
not listed: [14] | [15] | [16] | [17] | [18] | [19] | [20]
inactive: all other assays above

CCOC(=O)CCc1ccccc1
not listed: [5] | [9] | [13] | [20]
inactive: all other assays above

CN=C(NC#N)NCCSCc1csc(N=C(N)N)n1
not listed: [5] | [8] | [11] | [12] | [20]
inactive: all other assays above

CCCCC/C=C/CC(=O)OC
not listed: [6] | [9] | [11] | [13] | [14] | [17]
inactive: all other assays above

C1=C\CC/C=C\CC/1
not listed: [1] | [8] | [13] | [15] | [16] | [17] | [18]
inactive: all other assays above

CCNC(=O)/C=C/c1cccc(Br)c1
not listed: [1] | [9]
inactive: all other assays above

NC(=O)NC(=O)Cc1ccccc1
not listed: [5] | [6] | [20]
inactive: all other assays above

C/C=C(\C)C(=O)OCC/C=C\CC
not listed: [5] | [6] | [9] | [14]
inactive: all other assays above

CCCC(C)CC (stereo not given)
not listed: [5] | [8] | [9] | [17]
inactive: all other assays above

Cc1oc(=O)oc1CN1CCN(c2cc3c(cc2F)c(=O)c(C(=O)O)c2n3C(C)S2)CC1 (stereo not given)
not listed: [5] | [6] | [8] | [13] | [14] | [16] | [19]
inactive: all other assays above

C=CCOc1c(Br)cc(C(C)(C)c2cc(Br)c(OCC=C)c(Br)c2)cc1Br
not listed: [5] | [6] | [12] | [14] | [19] | [20]
inactive: all other assays above
